From PubChem BioAssay (NCI)
About 83,000 compounds went through this panel and 20% of them were active in at least one assay; those are over-represented in the sample as a whole.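 Results are percent growth after 48 hours of single-concentration exposure. 100 means growth as in untreated cells, lower positive values show inhibition; negative values down to -100 show cell death.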 Unmarked numbers belong to inactive results. Calls of active or inactive are those of the source. Rule for the calls: active = growth percent below 10; inactive = the rest.

Columns and labels:
Test in all cases: NCI-60 one-dose screen, 48 h (100 = growth as untreated, 0 = no growth, -100 = all killed)
RPMI-8226 leukemia = settings: 10 µM
OVCAR-8 ovarian = settings: 10 µM
OVCAR-5 ovarian = settings: 10 µM
OVCAR-4 ovarian = settings: 10 µM
SK-OV-3 ovarian = settings: 10 µM
IGROV1 ovarian = settings: 10 µM
OVCAR-3 ovarian = settings: 10 µM
HS 578T breast = settings: 10 µM
NCI/ADR-RES ovarian = settings: 10 µM
BT-549 breast = settings: 10 µM
MDA-MB-435 melanoma = settings: 10 µM
SW-620 colon = settings: 10 µM
MCF7 breast = settings: 10 µM unless noted
HCT-116 colon = settings: 10 µM
HCC-2998 colon = settings: 10 µM
KM12 colon = settings: 10 µM
T-47D breast = settings: 10 µM

SMILES | growth (RPMI-8226 leukemia) | growth (OVCAR-8 ovarian) | growth (OVCAR-5 ovarian) | growth (OVCAR-4 ovarian) | growth (SK-OV-3 ovarian) | growth (IGROV1 ovarian) [%] | growth (OVCAR-3 ovarian) | growth (HS 578T breast) | growth (NCI/ADR-RES ovarian) | growth (BT-549 breast) | growth (MDA-MB-435 melanoma) | growth (SW-620 colon) | growth (MCF7 breast) | growth (HCT-116 colon) | growth (HCC-2998 colon) | growth (KM12 colon) | growth (T-47D breast)
Cc1cc2nc(CC(=O)c3cccc([N+](=O)[O-])c3)c(=O)[nH]c2cc1C | 88.4% | 92.7% | 92.1% | 89.4% | 108% | 91.4 | 102% | 72.6% | 83.9% | 87% | 93.9% | 93.7% | 74.8% | 54.8% | 89.9% | 86.6% | –
c1c(-c2cc(C3CC3)[nH]n2)n[nH]c1C1CC1 | 105% | 102% | 93.6% | 109% | 96.2% | 111 | 117% | 101% | 98.8% | 94% | 109% | 102% | 92.8% | 83.6% | – | 109% | –
COc1ccccc1NC(=O)C1=C(C)NC(C)=C(C(=O)Nc2ccccc2OC)C1c1cccc([N+](=O)[O-])c1 | 51.9% | 74.4% | 81.9% | 70.2% | 74.4% | 69.7 | 82.9% | 60.9% | 66.3% | 73.6% | 75.4% | 88% | 47.8% | 44.9% | 76.9% | 67.3% | –
O=C(CCNNC(=O)c1ccncc1)NCc1ccccc1 | 87.2% | 100% | 105% | 96.3% | 104% | 92.3 | 102% | – | 96.5% | 134% | 95.7% | 96% | 89.9% | 105% | 111% | – | 94.4%
COC(=O)Nc1nc2ccc(C(=O)c3ccc(F)cc3)cc2[nH]1 | -27.1% (active) | 6.47% (active) | 27.3% | 55.5% | 42.6% | – | -74.4% (active) | -5.44% (active) | -5.09% (active) | 32% | -60.2% (active) | 24.8% | 15.6% | 14.2% | 16.1% | -4.55% (active) | 112%
O=[N+]([O-])c1ccc(Sc2ccncn2)c([N+](=O)[O-])c1 | 40% | 102% | 96.3% | 42.9% | 102% | 83 | – | 92.6% | 58% | 74.9% | 8.62% (active) | 23% | – | 20.1% | 90.5% | – | 48.3%
Cc1c(O)cnc2nn(-c3ccccc3)c(=N)n12 | 113% | 103% | 106% | 95.8% | 108% | 113 | 113% | – | 108% | 108% | 107% | 102% | 97.5% | 101% | 98.4% | 95.8% | 100%
COCCCNC(=O)c1nnn2c1nc(N)c1cc(Cl)ccc12 | 96.9% | 103% | 109% | 90.7% | 79.2% | – | 81.1% | 90.4% | 93.9% | 79.2% | 10.9% | 81% | 73.4% | 77.6% | 89.4% | 50.2% | 79%
O=[N+]([O-])c1ccccc1S(=O)c1ccccc1[N+](=O)[O-] | 84.5% | 99.9% | 120% | 67% | 99.9% | – | 103% | – | 91.5% | 95.3% | 72.2% | 44.6% | 95.2% | 51.8% | – | 88.1% | 73.1%
Nc1ccc(C(=O)c2ccc(N)c(Br)c2)cc1Br | 30.5% | 26.4% | 40% | 49.1% | 8.33% (active) | 32.8 | – | -14.8% (active) | 0.17% (active) | 56.4% | -3.36% (active) | 21.2% | 13.2% | 14.8% | 14.1% | – | 43.5%
COc1ccc(C(O)c2ccccc2)cc1 (configuration not stated) | 108% | 97.3% | 102% | 92.6% | 99.2% | 99.3 | 107% | – | 105% | 121% | 102% | 90.3% | 97.5% | 110% | – | 93.7% | 87.3%
CC(=O)OC(C(=O)O)c1ccccc1 (configuration not stated) | 88.2% | 102% | 105% | 118% | 117% | – | 120% | – | 108% | 122% | 105% | 101% | – | 108% | 96.3% | 106% | 118%
CC(=O)Cc1cc(-c2cc(CC(C)=O)[nH]n2)n[nH]1 | 109% | 98.5% | 90.2% | 101% | 90.9% | 104 | 111% | – | 96.7% | 88.4% | 103% | 98.5% | 93.2% | 103% | – | 105% | –
COC(=O)c1[nH]c(=O)c(C#N)c(C(=O)OC)c1C(=O)c1ccccc1 | 107% | 101% | 113% | 97.5% | 101% | 105 | 107% | – | 97.5% | 110% | 99.9% | 102% | 68.9% | 99.3% | 113% | 102% | –
CC(C)=C(NC(=O)c1ccccc1)C(=O)O | 87.4% | 104% | 101% | 118% | 112% | – | 107% | – | 111% | 110% | 110% | 102% | 112% | 117% | 101% | – | 116%
Oc1ccc(O)cc1 | 67.6% | 94.6% | 123% | 105% | 114% | – | 109% | 104% | 92.4% | 82.7% | 99.7% | 112% | – | 107% | 114% | 103% | 114%
CN(C)CCN(C)CC(C)(C)C(=O)/C=C/c1ccc(Cl)cc1 | -24.1% (active) | -35.4% (active) | 3.63% (active) | 7.86% (active) | 5.56% (active) | – | 10.4% | -4.14% (active) | -36.1% (active) | -34.5% (active) | 0.434% (active) | -24.2% (active) | -8.84% (active) | -92.1% (active) | -92.9% (active) | -23.7% (active) | –
O=C(O)/C=C/C(=O)NCc1ccccc1 | 94.7% | 108% | 107% | 107% | 112% | 98.4 | 109% | – | 102% | 104% | 101% | 109% | 91.9% | 106% | 95.7% | 104% | 98.5%
COc1cccc(O)c1O | 89.2% | 86.2% | 101% | 96.3% | 76.9% | 96.4 | – | – | 85.6% | 82.3% | 6.89% (active) | 42.6% | 20.2% | 98.6% | – | 52.6% | 84.1%
CCCNC(=O)c1ccc(S(N)(=O)=O)cc1 | 96.9% | 122% | 89.7% | 84.3% | 105% | 135 | 113% | – | 99.5% | 120% | 117% | 94.5% | 95% | 96.4% | 100% | 106% | 96%
COc1ccc2c(NCCCCCCCCNc3c4ccccc4nc4cc(OC)ccc34)c3ccccc3nc2c1 | -60.3% (active) | -42.6% (active) | -91.8% (active) | -96.6% (active) | -100% (active) | – | -100% (active) | -45.9% (active) | 9.56% (active) | -95.9% (active) | -100% (active) | -100% (active) | -100% (active) | -100% (active) | -100% (active) | -100% (active) | -74.6% (active)
